Luciferase inh = Photinus pyralis luciferase inhibition; P08659; purified P. pyralis luciferase, luminescence, biochemical; Potency, µM (highest dose often 115 µM), usual class: inhibitors; actives 2.5% (n = 76,000); AID 1347043; note: nearly all actives have a fitted effect of over 65% in size
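Purified 10nM P. pyralis luciferase with 10uM D-luciferin and 10uM ATP in 50mM Tris acetate pH 7.5, 10mM Mg acetate, 0.01% Tween-20, 0.05% BSA. qHTS titration; luminescence read by CCD imager.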
NIH3T3 tox = NIH 3T3 cell cytotoxicity | NIH 3T3 viability, CellTiter-Glo ATP luminescence, 48-72 h | Potency, µM (doses to about 96.7 µM), actives largely listed as inhibitors | actives 4.3% (n = 94,000) | AID 1345082; note: nearly all actives have a fitted effect of over 55% in size
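Mouse fibroblast NIH 3T3 cells, 400 per well, received compound via pintool and were incubated for 48 or 72 hr prior to CellTiter-Glo ATP luminescence measurement.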
NPR1 antag = human Npr1 receptor antagonism | HEK293 hNpr1 GloSensor cGMP, ANP-stimulated luminescence | P16066 | AID 1347048 | Potency, µM (top dose mostly 46.3 µM), hits mostly inhibitors | actives 1.6% (n = 76,000); calls by dose curve; note: nearly all actives have a fitted effect of over 60% in size
Target sequence (P16066 whole entry, looked up): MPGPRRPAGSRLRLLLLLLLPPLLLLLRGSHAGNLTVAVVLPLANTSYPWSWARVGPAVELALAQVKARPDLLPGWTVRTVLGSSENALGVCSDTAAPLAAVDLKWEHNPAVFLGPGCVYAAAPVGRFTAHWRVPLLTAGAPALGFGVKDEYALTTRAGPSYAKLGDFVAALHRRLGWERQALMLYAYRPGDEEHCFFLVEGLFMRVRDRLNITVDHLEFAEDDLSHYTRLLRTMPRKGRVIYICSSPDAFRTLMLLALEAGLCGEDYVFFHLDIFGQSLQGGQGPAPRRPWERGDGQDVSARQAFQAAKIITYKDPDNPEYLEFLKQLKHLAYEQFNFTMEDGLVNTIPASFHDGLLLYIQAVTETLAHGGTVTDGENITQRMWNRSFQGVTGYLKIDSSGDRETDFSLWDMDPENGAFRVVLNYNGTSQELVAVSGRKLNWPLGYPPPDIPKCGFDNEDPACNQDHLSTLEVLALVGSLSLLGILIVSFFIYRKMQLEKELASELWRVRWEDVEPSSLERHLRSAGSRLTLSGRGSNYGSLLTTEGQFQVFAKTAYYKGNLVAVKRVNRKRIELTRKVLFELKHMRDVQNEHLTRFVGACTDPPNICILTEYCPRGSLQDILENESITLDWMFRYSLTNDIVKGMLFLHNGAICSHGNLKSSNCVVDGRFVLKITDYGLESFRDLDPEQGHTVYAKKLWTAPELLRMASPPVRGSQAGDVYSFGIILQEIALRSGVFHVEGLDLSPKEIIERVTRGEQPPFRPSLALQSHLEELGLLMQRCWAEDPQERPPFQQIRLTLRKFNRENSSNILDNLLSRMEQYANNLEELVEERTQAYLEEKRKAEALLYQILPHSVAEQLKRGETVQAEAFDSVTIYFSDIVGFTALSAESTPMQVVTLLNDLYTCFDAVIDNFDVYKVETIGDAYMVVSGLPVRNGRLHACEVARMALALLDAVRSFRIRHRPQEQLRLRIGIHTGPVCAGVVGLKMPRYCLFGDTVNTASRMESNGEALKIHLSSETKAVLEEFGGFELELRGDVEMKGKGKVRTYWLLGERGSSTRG
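Compound pre-incubated 30 min at room temperature on GloSensor-loaded HEK293 cells stably carrying hNpr1 and the pGS-40F cGMP biosensor. Stimulation uses hNppA at 0.1 nM final; luminescence is taken at baseline and 20 min post-agonist.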
HEK cytotox = kills HEK 293 cells; HEK 293 viability, ATP luminescence (CellTiter-Glo), 48-72 h; Potency, µM (doses to about 115 µM), most hits filed as inhibitors; actives 6.6% (n = 94,000); AID 1345083; note: nearly all actives have a fitted effect of over 60% in size
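HEK 293 cells seeded at 250 cells/well were exposed to compound for 48 or 72 hr at 37 degree Celsius. Viability taken as ATP content by CellTiter-Glo luminescence.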
A number is an active result; n = inactive; u = inconclusive; x = not tested or not shown. Only some compounds are listed: those with a hit (about 11% of all), similar ones and a draw of the others. Unless noted, calls come from the whole dose curve; as a rule, active = well fitted curve in the direction sought with a large enough effect; inconclusive = small, poorly fitted or top-dose-only effect, or another doubt; inactive = no such curve, though single readings can be large; an effect the other way counts as inactive or inconclusive.

SMILES	Luciferase inh	NIH3T3 tox	NPR1 antag	HEK cytotox
CC(C)CCN1CCOc2cc(C(=O)Nc3ccccc3)ccc2C1	n	11µM	n	u
Cn1cc(CN[C@H]2[C@H](O)[C@H](O)C[C@@H]2c2cccnc2)c2ccccc21	n	u	n	100µM
Cc1nn(-c2ccccc2)c2c1C(C)N(C1CCN(C(=O)c3ccccc3)C1)C2=O (centres undefined)	x	u	x	45µM
CN1C[C@H](C(=O)Nc2cccc(Cl)c2)C[C@H]1c1cccc(C(F)(F)F)c1	n	32µM	n	35µM
COC(=O)[C@@H]1Cc2c([nH]c3ccccc23)[C@H]2C[C@@H](NC(C)C)C[C@@H](c3ccc(C)cc3)N21	n	40µM	n	35µM
CN1CCN(c2ccc(-c3cc4c(ccn4C)c(C(=O)NCc4cnccn4)n3)cc2)CC1	u	u	n	45µM
COCCNC(=O)C1(C)CCc2cnc(Nc3ccccc3)nc21 (centres undefined)	n	79µM	n	u
CC1Oc2ccc(NS(=O)(=O)c3ccc(Cl)cc3)cc2CN(Cc2ccccc2F)C1=O (centres undefined)	n	35.5µM	u	u
CN(C)c1ccc(CN2CCC3(Cc4ccccc4NC3=O)C2)cc1 (centres undefined)	n	u	n	u
COc1ccc(-c2cccc(C(=O)NCCCc3ccccc3)c2)nn1	x	u	x	79µM
CNC(=O)CCn1ncc2cc(OCc3ccccc3-c3cc(F)cc(OC)c3)ccc21	n	u	n	70.8µM
O=C(NCCc1ccc(F)cc1)C1CCCN(c2nccc(Nc3ccccc3F)n2)C1 (centres undefined)	x	28µM	x	u
Cc1ccc(-c2nnc3ccc(Nc4cccc(N(C)C)c4)nn23)nc1	n	u	n	u
O=C1COc2ccc(OCc3ccccc3)nc2CN1Cc1ccc(F)cc1	u	u	n	u
COc1ccccc1-c1cccc(CN2CCC(NC(=O)NC3CCCC3)CC2)c1	x	28.2µM	x	39.8µM
O=C(C1CCCC1)N1CCCC(c2noc(COc3ccccc3F)n2)C1 (centres undefined)	n	u	n	u
Cc1nn(-c2ccccc2)c2c1C(C1CC1)N(C1CCCN([S+](=O)([O-])c3ccccc3)C1)C2=O (centres undefined)	x	n	x	n
CCOC(=O)[C@H]1[C@@H](O)C(=O)N(C(C)C)C12CCN(C(=O)Nc1ccc3c(c1)OCO3)CC2	x	u	x	n
Clc1ccccc1C1(c2ccnc(NC3CCC3)n2)CCNCC1	n	28.2µM	n	35.5µM
COC(=O)CNC(=O)c1cc(-c2ccccc2C(F)(F)F)nc2c1cnn2C	x	n	x	n
O=C1NCCCCCCN(C(=O)CCC2CCCC2)[C@H]2C[C@H](c3nc(Cc4ccccc4)no3)C[C@@H]12	n	u	n	32µM
CCOc1cc(=O)n2c(c1C(=O)Nc1ccc(CC)cc1)CCCC2	u	n	n	n
COc1ccccc1CNC(=O)C1CCCN1Cc1ccc(-c2cc(C)cc(C)c2)cc1 (centres undefined)	x	40µM	x	40µM
Clc1cccc(-c2ncc[nH]2)c1	x	n	x	n
CNC(=O)c1cc(C2CC2)nc2c1c(C1CCN(C(=O)Nc3ccccc3)C1)nn2C (centres undefined)	x	n	x	u
SMILES	Luciferase inh	NIH3T3 tox	NPR1 antag	HEK cytotox
O=C(c1ccccn1)N1C[C@@H]2C[C@H](C1)c1ccc(NS(=O)(=O)Cc3ccccc3)c(=O)n1C2	n	n	n	n
O=C(c1cc(COc2c(F)cccc2F)on1)N1CCCCC1CCc1ccccc1 (centres undefined)	n	n	n	n
CN(c1ccccc1)c1ccc2c(n1)CN(Cc1ccccc1)C(=O)CO2	50.1µM	79.4µM	u	89.1µM
Cc1nc2c(c(-c3ccc(O)cc3)n1)CN(C(=O)c1ccccc1Cl)CC2	n	n	n	n
Clc1cccc(-c2cnc([C@@H]3COCCN3Cc3ncc[nH]3)[nH]2)c1	n	n	n	n
Cc1ccccc1C(=O)N(C)Cc1ccc(F)cc1	n	n	n	n
Cc1ccc(-c2cccc(CN3CCCC3C(=O)NC3CCC3)c2)cc1Cl (centres undefined)	x	39.8µM	x	28.2µM
O=C1CC2(CCN(C(=O)C3CCN(C(=O)NC4CCCC4)CC3)CC2)Oc2ccccc2N1	x	n	x	u

Screens deposited in PubChem by National Center for Advancing Translational Sciences (NCATS).
